Where “and” joins values, the source holds several entries; their conditions need not be identical. Identical values can stand only once.

This assay is described as follows: inhibitors of T. brucei MetRS aminoacylation, late-stage follow-up, biochemical, radioactivity, round 1 (AID 743060). Particulars: purified enzyme, radiolabel aminoacylation, scintillation, 2 h; at 10 µM; stronger effect = higher value.
For orientation: inhibition means the change of the read-out against control, counted positive when it falls. As to `CCN(CCc1nc2ccc(C)cc2[nH]1)C(=O)c1ccc2ncccc2c1`, the inhibition is -5.17%.

Turning to `CC(C)(C)[C@H]1C=C(C(=O)NCc2nc3ccccc3[nH]2)O[C@@H](OCc2ccc(CO)cc2)C1`, the inhibition was found to be 83.8%.

For `O=C(Cn1cc(C(=O)C(=O)N2CCOCC2)c2ccccc21)NCC1CCCO1` (stereo not given), the inhibition was 1.28%.

On to `O=C(NCc1nc2ccccc2[nH]1)C1=C[C@H](c2ccc(Br)cc2)C[C@H](OCc2ccc(CO)cc2)O1`, for which the inhibition turned out to be 94.6%.

Consider `O=C1[C@@H]2Cc3c([nH]c4ccccc34)C(c3cccc([N+](=O)[O-])c3)N2C(=O)CN1CCCO` (stereo not given in full), for which the inhibition came to 97.5%.

With `O=C(NCCc1nc2ccccc2[nH]1)c1ccc(Cl)cc1Cl`, the inhibition was found to be 94.9%.

For `CNC(=S)N(CCc1ccccc1)C1CC(=O)N(c2ccc(Br)cc2)C1=O` (stereo not given), the inhibition is 99.7%.

Regarding `CN(Cc1cc(Cl)cc(Cl)c1)[C@H]1C[C@H]2c3[nH]c4ccccc4c3CCN2C(=O)[C@H]1CO`, the inhibition was determined as 101%.

`COc1ccc(NC(=O)CSc2nnc3c4cc(C)ccc4n(C)c3n2)cc1`: the inhibition is -7.1%.

Turning to `O=C(CC=NOCc1ccc([N+](=O)[O-])cc1)Nc1ccc(Cl)cc1`, the inhibition is 86.5%.

On to `O=C(NCc1nc2ccccc2[nH]1)C1=C[C@H](c2csc3ccccc23)C[C@H](OCCCCO)O1`, for which the inhibition stood at 97.8%.

As to `CCOC(=O)N1CCC(Nc2c(Nc3ccc(F)cc3)c(=O)c2=O)CC1`, the inhibition stood at 72.7%.

With `O=C(NCc1nc2ccccc2[nH]1)C1=C[C@@H](c2ccccc2)C[C@@H](OCc2ccc(CO)cc2)O1`, the inhibition was 94.3%.

`O=C(Nc1ccc(F)c(Cl)c1)C1CC(=O)n2c(nc3ccccc32)N1` (stereo not given): the inhibition is 90.3% and 93.6%.

For the molecule `CCCCCCCCCC1NC(C(=O)O)Cc2c1[nH]c1ccccc21` (stereo not given), the inhibition turned out to be 93.2%.

On to `CCN(C(=O)Cn1cc(C(=O)C(=O)N2CCOCC2)c2ccccc21)c1ccccc1`, for which the inhibition is -23.7%.

Take `O=C(NNC(=O)c1cc(-c2ccc(Cl)c(Cl)c2)nc2ccccc12)Nc1ccccc1`: the inhibition was 85.5%.

`O=C(NCc1nc2ccccc2[nH]1)C1=C[C@@H](c2ccc(Br)cc2)C[C@@H](OCCCCO)O1`: the inhibition was found to be 99.9%.

As to `CCCCn1c(CCNC(=O)c2ccc(F)cc2)nc2ccccc21`, the inhibition came to 2.32%.

`CCc1ccc2c(c1)c1nnc(SCC(=O)Nc3ccc4c(c3)OCO4)nc1n2C`: the inhibition is -8.11%.

On to `O=C(C[C@H]1C(=O)N(Cc2ccccc2)C[C@@H]1c1ccc(Br)cc1)Nc1ccc(Br)cc1`, for which the inhibition stood at 94.4%.

In the case of `CCO[C@H]1OC(C(=O)NCc2nc3ccccc3[nH]2)=C[C@@H](c2ccc(Br)cc2)[C@@H]1CCCO`, the inhibition worked out at 81.6%.

As for `CC(=O)c1cn(CC(=O)Nc2cccc(C(F)(F)F)c2)c2ccccc12`, the inhibition came out at 39.3%.

Regarding `COc1ccc(OCC(O)CNC(=O)Nc2ccc(Cl)cc2)cc1` (stereo not given), the inhibition stood at 61.9%.

For the molecule `CCN(CC)C(=O)C(=O)c1cn(CC(=O)Nc2ccccc2OC)c2ccccc12`, the inhibition was -11.4%.

Take `O=C(CCC(=O)Nc1cccc([N+](=O)[O-])c1)NN=Cc1cccs1`: the inhibition turned out to be 74.3%.

`Cc1cccc2[nH]c(CCN(C)C(=O)c3cccc(C4CCNC4)c3)nc12` (stereo not given): the inhibition was -14.3%.

On to `O=C(NCCc1nc2ccccc2[nH]1)c1c(F)cccc1F`, for which the inhibition stood at 1.38%.

As to `CC(=O)c1ccc(N2CCN(C(=O)CCCn3c(=O)[nH]c4ccc(Br)cc4c3=O)CC2)cc1`, the inhibition came to 97%.

Take `O=C(NCc1nc2ccccc2[nH]1)C1=C[C@H](C2CC2)C[C@H](OCc2ccc(CO)cc2)O1`: the inhibition was found to be 56.9%.

For `O=C(CN1CCSC1=NCc1ccccc1)c1ccc(Cl)c(Cl)c1`, the inhibition was determined as 28%.

For the molecule `Clc1ccc(-c2nnc(SCc3nc4ccccc4[nH]3)o2)c(Cl)c1`, the inhibition is 97%.

With `Cc1cc2cc(C(=O)N3CCCC(c4nc5ccccc5[nH]4)C3)ccc2o1` (stereo not given), the inhibition is 78.2%.

For `Cc1ccc(C(=O)NCCc2nc3ccccc3[nH]2)cc1[N+](=O)[O-]`, the inhibition was found to be 86.4%.

Consider `O=C1CC(SCc2nc3ccccc3[nH]2)C(=O)N1c1cccc(Cl)c1` (stereo not given), for which the inhibition was 52.6%.

Source of the values: PubChem BioAssay AID743060 (The Scripps Research Institute Molecular Screening Center, 2013).
